Screening data deposited in PubChem BioAssay by National Center for Advancing Translational Sciences (NCATS).
Most compounds without a hit are left out; they make up all but 10% or so of the library.
CtBP-E1A inh = qHTS Assay for Inhibitors of the CtBP/E1A Interaction. AlphaScreen GST-E1A/His-CtBP binding, 1536-well; hits give low values. activity change, % (test concentration not listed). actives 0.49% (n = 340,000); in the data active = activity change below about -65%; inconclusive = mostly about -30% to -63%; note: % is set by controls: 0 for no effect and ±100 for the full control effect
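Homogeneous bead-based format: GST-tagged E1A captured on glutathione donor beads, His-tagged CtBP on nickel acceptor beads; compounds precede bead addition by 2 h at 37 °C.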
HP1b chromo inh = HTS for Inhibitors of HP1-beta Chromodomain Interactions with Methylated Histone Tails; Chromobox protein homolog 1 (Homo sapiens), P83916; AlphaScreen HP1-beta / biotin-H3K9me3 peptide binding; actives 0.56% (n = 390,000); Potency, µM (doses to about 114 µM), for the others: at the top dose activity change, negative = inhibition, usual class: inhibitors; note: potency is the fitted concentration of half-maximal effect; nearly all actives have a fitted effect of over 70% in size
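Compound inhibition of the preformed complex between 50 nM HP1-beta and 50 nM biotinylated H3K9me3 peptide was read by AlphaScreen. Buffer was PBS pH 7.4 with 0.01% Tween-20. Incubations ran 30 min at room temperature, with 10 ug/mL donor/acceptor beads.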
JMJD2A Tudor inh = qHTS Assay for Inhibitors of JMJD2A-Tudor Domain. Lysine-specific demethylase 4A (Homo sapiens), O75164. AlphaScreen JMJD2A-Tudor / H3K4me3 peptide binding. Potency, µM (top dose mostly 114 µM), without a hit: top-dose activity change, negative = inhibition, usual class: inhibitors. actives 4.4% (n = 390,000). AID 504339, 2011; note: potency is the fitted concentration of half-maximal effect; % is set by controls: 0 for no effect and ±100 for the full control effect; nearly all actives have a fitted effect of over 50% in size
G9a block = qHTS Assay for Inhibitors of Histone Lysine Methyltransferase G9a; actives 8.8% (n = 350,000); G9a H3K9 monomethylation, AlphaScreen, 2 h; Potency, µM (top dose mostly 102 µM), inactives show at the top dose activity, negative = inhibition, most hits filed as inhibitors; Histone-lysine N-methyltransferase EHMT2 (Homo sapiens), Q96KQ7; note: potency is the fitted concentration of half-maximal effect; % is set by controls: 0 for no effect and ±100 for the full control effect; nearly all actives have a fitted effect of over 75% in size
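Enzyme 20 nM + cpd, 15 min RT; add b-H3K9 pep 500 nM / SAM 20 uM; 2 h RT; anti-H3K9me1 Ab 0.5 ug/mL + SA donor / anti-rabbit acceptor beads 20 ug/mL each, 10 min; AlphaScreen read.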
BAZ2B block = qHTS Assay for Inhibitors of BAZ2B; Bromodomain adjacent to zinc finger domain protein 2B (Homo sapiens), Q9UIF8; AlphaScreen BAZ2B-H3K14Ac peptide displacement; Potency, µM (doses to about 114 µM), without a hit: at the top dose activity change, negative = inhibition, actives largely listed as inhibitors; actives 4.4% (n = 360,000); note: potency is the fitted concentration of half-maximal effect; % is set by controls: 0 for no effect and ±100 for the full control effect; nearly all actives have a fitted effect of over 60% in size
Target sequence (Q9UIF8 whole entry, looked up, the tested form may be a part): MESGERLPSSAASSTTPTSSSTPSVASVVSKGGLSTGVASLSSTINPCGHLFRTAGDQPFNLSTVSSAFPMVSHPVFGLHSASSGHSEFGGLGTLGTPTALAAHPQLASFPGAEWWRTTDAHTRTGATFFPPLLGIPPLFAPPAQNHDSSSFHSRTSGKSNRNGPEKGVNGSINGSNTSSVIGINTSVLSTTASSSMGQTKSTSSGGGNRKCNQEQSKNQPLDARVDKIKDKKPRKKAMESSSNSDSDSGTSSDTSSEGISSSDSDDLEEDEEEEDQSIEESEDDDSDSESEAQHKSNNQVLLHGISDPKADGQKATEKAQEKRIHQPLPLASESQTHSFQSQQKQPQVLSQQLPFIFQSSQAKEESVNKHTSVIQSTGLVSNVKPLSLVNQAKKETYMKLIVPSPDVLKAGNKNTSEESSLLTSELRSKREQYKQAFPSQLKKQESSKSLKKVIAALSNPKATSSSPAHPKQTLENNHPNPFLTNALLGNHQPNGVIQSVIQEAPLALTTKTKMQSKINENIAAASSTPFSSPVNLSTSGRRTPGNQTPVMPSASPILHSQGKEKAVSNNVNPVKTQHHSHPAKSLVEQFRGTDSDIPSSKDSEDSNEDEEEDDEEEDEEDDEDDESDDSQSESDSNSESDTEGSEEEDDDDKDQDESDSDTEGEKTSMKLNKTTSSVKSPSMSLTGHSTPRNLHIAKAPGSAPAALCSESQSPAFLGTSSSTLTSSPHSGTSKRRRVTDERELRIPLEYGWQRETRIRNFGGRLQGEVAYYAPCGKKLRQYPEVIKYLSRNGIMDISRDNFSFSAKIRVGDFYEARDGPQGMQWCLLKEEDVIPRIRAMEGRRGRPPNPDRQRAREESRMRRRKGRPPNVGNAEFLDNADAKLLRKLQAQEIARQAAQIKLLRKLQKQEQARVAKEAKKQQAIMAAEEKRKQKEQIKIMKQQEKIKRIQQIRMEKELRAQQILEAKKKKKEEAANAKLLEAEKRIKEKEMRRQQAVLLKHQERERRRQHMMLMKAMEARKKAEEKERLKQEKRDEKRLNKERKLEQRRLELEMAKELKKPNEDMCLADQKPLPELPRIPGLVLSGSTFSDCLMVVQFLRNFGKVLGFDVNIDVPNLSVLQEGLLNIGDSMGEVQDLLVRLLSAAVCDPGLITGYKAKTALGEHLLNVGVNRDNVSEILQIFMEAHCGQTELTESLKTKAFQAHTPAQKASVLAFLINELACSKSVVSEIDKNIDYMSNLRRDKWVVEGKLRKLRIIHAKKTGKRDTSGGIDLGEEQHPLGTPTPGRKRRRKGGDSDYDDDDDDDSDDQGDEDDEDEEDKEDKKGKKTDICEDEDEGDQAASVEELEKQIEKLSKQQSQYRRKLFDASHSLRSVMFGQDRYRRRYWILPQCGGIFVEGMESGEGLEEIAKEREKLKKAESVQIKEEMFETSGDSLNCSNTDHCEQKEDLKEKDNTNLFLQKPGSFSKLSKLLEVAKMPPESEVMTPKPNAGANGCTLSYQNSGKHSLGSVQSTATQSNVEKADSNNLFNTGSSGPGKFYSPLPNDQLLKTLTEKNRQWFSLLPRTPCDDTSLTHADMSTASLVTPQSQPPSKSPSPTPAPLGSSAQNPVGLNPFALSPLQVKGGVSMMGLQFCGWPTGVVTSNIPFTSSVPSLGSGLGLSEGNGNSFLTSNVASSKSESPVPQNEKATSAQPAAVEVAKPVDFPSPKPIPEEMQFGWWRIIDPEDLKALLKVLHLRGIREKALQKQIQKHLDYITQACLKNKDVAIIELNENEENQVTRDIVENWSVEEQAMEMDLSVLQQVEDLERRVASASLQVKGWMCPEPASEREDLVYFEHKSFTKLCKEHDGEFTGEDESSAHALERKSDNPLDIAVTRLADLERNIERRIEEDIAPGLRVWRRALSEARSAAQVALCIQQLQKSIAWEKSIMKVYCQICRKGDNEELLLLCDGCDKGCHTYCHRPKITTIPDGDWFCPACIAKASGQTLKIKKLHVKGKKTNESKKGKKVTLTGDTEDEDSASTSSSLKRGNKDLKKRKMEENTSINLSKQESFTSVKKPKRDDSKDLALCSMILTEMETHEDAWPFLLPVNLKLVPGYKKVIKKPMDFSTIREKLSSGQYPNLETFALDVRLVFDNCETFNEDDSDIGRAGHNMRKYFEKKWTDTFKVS
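Inhibition is scored as reduced AlphaScreen emission. The BAZ2B/b-H3(5-23)K14Ac complex (50 nM each) in PBS pH 7.4, 0.01% Tween-20 meets compound (up to 110 uM) for 30 min at RT before bead addition.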
Six1-Eya2 inh = qHTS Assay for Inhibitors of the Six1/Eya2 Interaction; activity change, % (concentration not given with the values); AID 651725, 2012; AlphaScreen GST-Six1/His-Eya2 binding, biochemical; hits give low values; actives 0.56% (n = 360,000); Homeobox protein SIX1 (Homo sapiens) + Protein phosphatase EYA2 (Homo sapiens), …; in the data active = activity change below about -65%; inconclusive = mostly about -30% to -63%; note: % is set by controls: 0 for no effect and ±100 for the full control effect
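Six1/Eya2 binding was read as AlphaScreen signal after compounds were pinned into GST-Six1 plus His-tagged Eya2 (5X stock 250/500 nM) in pH 8.0 Tris/NaCl/TCEP buffer, beads added, then incubated 1 h, 37 C, dark.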
* = called active by the depositor; ? = inconclusive; · = no result shown; ! = repeats disagree; [ ] = dose if it differs, or a comment. Unless noted, calls come from the whole dose curve; as a rule, active = well fitted inhibition curve with a large enough effect; inconclusive = small, poorly fitted or top-dose-only effect; inactive = no such curve, though single readings can be large or run the other way.

SMILES	CtBP-E1A inh	HP1b chromo inh	JMJD2A Tudor inh	G9a block	BAZ2B block	Six1-Eya2 inh
N#CC1=C(N)OC2=C(C(=O)CCC2)C1c1ccccc1 (stereo not drawn)	-1.2	14.4%	-18.7%	8.8%[59 µM]	·	7.4
CCOc1ccc(CNC(=O)CCn2nc(C)c3c(C)n(-c4ccccc4)nc3c2=O)cc1	·	71.8%	-14.5%	13.0%[59 µM]	20.7%	·
Cc1cc(=O)n2c(n1)NC(Nc1cccc(C)c1C)=NC2c1ccc(F)cc1 (stereo not drawn)	4.7	24.3%	-7.0%	2.6%	-17.2%	2.7
CCc1ccc(Nc2n[n+](-c3ccccc3)c(-c3c(Cl)cccc3Cl)s2)cc1	?	-4.9%	15.8µM*	14.1µM*	8.91µM*	?
CCn1nnc2cc(C(=O)Nc3cccc(Cl)c3C)ccc21	·	21.2%	20.1%	-10.7%[59 µM]	-1.3%	·
COc1cc2c(cc1NS(=O)(=O)c1cccc(C#N)c1)n(C)c(=O)n2C	·	-13.5%	-30.8%	10µM*	79.4µM*	·
COc1ccc(C2/C(=C(\O)c3ccc4c(c3)OCCO4)C(=O)C(=O)N2c2nc(C)c(C(C)=O)s2)cc1 (stereo not drawn)	-1.5	7.2%	-27.8%	44.7µM*	?	-7.3
O=C(Nc1ccccn1)c1ccc2c(c1)OCCO2	-2.1	16.6%	-3.5%	16.4%[59 µM]	-8.0%	13.1
CCN(CC)CCCN1C(=O)C(O)=C(C(=O)c2ccc(C)o2)C1c1cccs1 (stereo not drawn)	·	·	·	-39.2%[12.7 µM]	-1.0%	·
O=C(NCCc1ccccc1)c1ccc(-c2ccccc2C(F)(F)F)o1	-2.4	37.0%	24.6%	50.1µM*	-3.5%	-4.1
COc1c(F)c(F)c(C(=O)O)c(Nc2ccc(C)cc2C)c1F	1.7	18.8%	-13.2%	-40.9%	-24.2%	0.7
CCOc1ccc2nc(N(CCN(C)C)C(=O)/C=C/c3cccs3)sc2c1	·	31.4%	5.8%	?	-29.3%	-9.5
Cc1ccc(NS(=O)(=O)c2cc3c(cc2-c2ccsc2)NC(=O)CO3)cc1C	·	·	-28.6%	·	·	·
c1cc2c3c(cccc3c1)NC1(CCC3(CC1)Nc1cccc4cccc(c14)N3)N2	·	?	50.1µM*	24.9%[0.501 µM]	28.2µM*	?
O=C(COc1ccccc1)NC(=S)N1CCc2ccccc21	-2.1	-5.4%	-24.9%	28.2µM*	-34.6%	-10.3
CCCC(C(=O)Nc1ccc2c(C)cc(=O)oc2c1)c1ccccc1 (stereo not drawn)	-1.5	13.3%	-24.1%	22.4µM*	56.2µM*	3.9
COCCCN1C(=O)C(O)=C(C(=O)c2ccc(C)o2)C1c1cccc(Br)c1 (stereo not drawn)	7.3	26.9%	89.1µM*	-34.8%[59 µM]	-34.2%	-5.9
CCN1/C(=C2\C(=O)N(c3ccccc3)N=C2C)C=Cc2cc(C)ccc21	4.2	21.3%	-8.4%	?	56.2µM*	-1.0
CCOc1ccc(CN2CCN(Cc3ccc4c(c3)c3ccccc3n4CC)CC2)cc1	·	?	22.4µM*	4.47µM*	10µM*	·
O=C(O)c1ccc(NCCc2ccc(Cl)cc2)c([N+](=O)[O-])c1	-1.3	2.7%	-34.0%	79.4µM*	?	-10.3
O=C1C(=O)N(CCN2CCOCC2)C(c2ccc(Cl)c(Cl)c2)/C1=C(/O)c1ccc2c(c1)OCO2 (stereo not drawn)	1.9	25.4%	-18.5%	?	-32.5%	-9.5
COc1ccccc1NC(=O)CSc1ncc2c(n1)-c1cc(Cl)ccc1N(Cc1ccccc1)S2(=O)=O	·	18.7%	-21.1%	?	-12.9%	·
COc1ccc(C(=O)C2CCCN(Cc3cn[nH]c3-c3ccccc3)C2)cc1OC (stereo not drawn)	-3.6	26.6%	-18.4%	-5.8%[0.501 µM]	-1.0%	0.9
CCOC(=O)C1CCN(CC(=O)N2CCc3ccccc32)CC1	-0.1	-0.3%	-11.2%	22.7%	1.0%	6.8
O=C1N(c2ccccc2)CCN1c1ccccc1	·	23.9%	-1.4%	-1.5%[0.501 µM]	9.8%	12.3
SMILES	CtBP-E1A inh	HP1b chromo inh	JMJD2A Tudor inh	G9a block	BAZ2B block	Six1-Eya2 inh
CCOc1ccc(C2c3c(oc4ccc(C)cc4c3=O)C(=O)N2CCCN(C)C)cc1OC (stereo not drawn)	·	56.1%	-18.3%	1.0%[59 µM]	-1.6%	·
CCCC(=O)Nc1nc2nc(-c3ccccc3)cc(=O)n2[nH]1	-19.2	23.6%	-22.7%	17.2%	20.8%	-15.0
CN1CCN(/N=C/c2ccc(N(c3ccccc3)c3ccccc3)cc2)CC1	-0.8	-38.3%	17.8µM*	8.4%[12.7 µM]	35.5µM*	-5.6
CC(=O)Nc1ccc(-n2cc(-c3ccccc3)[nH]c2=S)cc1	·	?	0.891µM*	1.41µM*	?	2.0
NNc1ccc2c(C(F)(F)F)cc(C(F)(F)F)nc2n1	-0.7	39.7%	-26.6%	35.5µM*	-11.0%	-2.5
CC(C)N1CCN(Cc2cccn2-c2nccs2)CC1CCO (stereo not drawn)	-5.3	25.0%	-11.5%[57.1 µM]	·	?	-4.2
CC(=O)c1c(C)oc2ccc(N(C(=O)Oc3ccccc3)S(=O)(=O)c3ccc(C(C)(C)C)cc3)cc12	·	23.1%	-13.4%	-40.1%[59 µM]	-19.7%	·
FC(F)(F)c1cc(C(F)(F)F)c2ccc(N/N=C/c3ccccc3)nc2n1	5.3	41.3%	-10.8%	-7.9%[59 µM]	3.2%	3.4
O=C(c1cccc(N2C(=O)C3CC=CCC3C2=O)c1)N1CCCCCC1 (stereo not drawn)	9.3	12.2%	-25.0%	9.0%[59 µM]	1.0%	2.5
CC(=O)c1ccc(NC(=O)CN2C(=O)/C(=C/C(C)=C/c3ccccc3)SC2=S)cc1	-3.6	-6.8%	-27.9%	-2.7%[59 µM]	-12.5%	-9.1
CC(=O)N(C)C1=C(O)c2ccccc2C(=O)C1=O	-2.8	11.3%	-29.4%	79.4µM*	?	2.2
CCCn1c(SCC(=O)Nc2nnc(CC)s2)nnc1-c1ccncc1	5.2	9.2%	-7.7%	9.9%	-10.5%	6.5
Cc1cc(C)c(S(=O)(=O)Nc2ccc(-c3ccc(N4CCCCC4)nn3)cc2)cc1C	·	4.2%[57 µM]	-23.3%	-18.6%[59 µM]	-12.9%	·
c1ccc(NNC2=NCCS2)cc1	0.3	?	3.98µM*	50.1µM*	-14.2%	3.3
Cc1ccc(/C=N/Nc2ccc3c(C(F)(F)F)cc(C(F)(F)F)nc3n2)cc1	-21.2	26.1%	0.8%	?	2.0%	1.3
COc1cc2c(cc1NC(=O)C(Cl)Cl)-c1ccc(NC(=O)C(Cl)Cl)cc1C2	-8.5	?	?	·	·	-9.0
Nc1ncnc2c1ncn2[C@@H]1O[C@H](C(=O)NS(=O)(=O)c2cccs2)[C@@H](O)[C@H]1O	-20.7	·	·	·	·	0.4
O=C(NCc1ccc(S(=O)(=O)Nc2ccccc2Cl)s1)c1ccccc1	-5.5	43.4%	-4.3%	79.4µM*	0.4%	-1.3
